PubChem BioAssay (NCI)
About 79,000 compounds went through this panel and 15% of them were active in at least one assay; those are over-represented in the sample as a whole. Calls of active or inactive are those of the source. Rule as the data show it: active = growth inhibition above about 70%; inactive = the rest.

What was measured:
[1] = NCI Yeast Anticancer Drug Screen. Data for the rad52 strain (AID 147);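 also: 0% = growth of vehicle-treated control cultures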; settings: S. cerevisiae rad52 mutant growth inhibition, active compounds read high
Method in brief: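 Measured: yeast growth inhibition. System: strain with a defined DNA damage repair alteration. Reference: vehicle-treated control cultures.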

[2] = NCI Yeast Anticancer Drug Screen. Data for the wt1 strain (AID 149);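 also: 0% = growth of vehicle-treated wt1 cultures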; settings: S. cerevisiae wt1 strain (SPY 50644) growth inhibition, active compounds read high
Method in brief: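 The wt1 strain was treated with compounds, and growth was compared with vehicle-treated cultures to give inhibition.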

[3] = NCI Yeast Anticancer Drug Screen. Data for the rad50EPP+ strain (AID 151);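 also: 0% = growth of vehicle-treated control cultures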; settings: S. cerevisiae rad50 mutant strain, active compounds read high
Method in brief: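 One strain with a rad50 alteration (rad50EPP+) was compound-treated, its growth then compared to that of vehicle controls.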

[4] = NCI Yeast Anticancer Drug Screen. Data for the rad50 strain (AID 155);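 also: 0% = growth of vehicle-only cultures of the same strain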; settings: S. cerevisiae rad50 strain growth inhibition, active compounds read high
Method in brief: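 Cells are treated with compound, grown, and their growth is then scored against vehicle-only cultures of the same repair-deficient yeast strain.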

[5] = NCI Yeast Anticancer Drug Screen. Data for the mec2-1 strain (AID 157); settings: S. cerevisiae mec2-1 strain, active compounds read high
Method in brief: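 Test agents were screened against the mec2-1 yeast strain, with defined DNA repair or cell cycle alteration. Growth was scored as inhibition against vehicle-only controls.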

[6] = NCI Yeast Anticancer Drug Screen. Data for the rad14 strain (AID 159);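 also: 0% = growth of vehicle-treated control cultures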; settings: S. cerevisiae rad14 strain growth inhibition, active compounds read high
Method in brief: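 Readout: yeast growth inhibition, referenced to vehicle-only cultures. Strain bears a defined alteration in DNA damage repair.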

[7] = NCI Yeast Anticancer Drug Screen. Data for the sgs1 mgt1 strain (AID 161);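 also: 0% = growth of cultures given vehicle only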; settings: S. cerevisiae sgs1 mgt1 strain, active compounds read high
Method in brief: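 Genetically altered yeast, compound exposure, growth inhibition relative to vehicle.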

[8] = NCI Yeast Anticancer Drug Screen. Data for the CLN2oe strain (AID 163);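 also: 0% = growth of vehicle-only control cultures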; settings: S. cerevisiae CLN2oe strain, active compounds read high
Method in brief: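 Here, growth inhibition in a cell-cycle-altered yeast strain after compound exposure was quantified against vehicle control growth.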

[9] = NCI Yeast Anticancer Drug Screen. Data for the cln2 rad14 strain (AID 165);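 also: 0% = growth equal to vehicle treated cultures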; settings: S. cerevisiae cln2 rad14 strain, active compounds read high
Method in brief: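 Growth of compound-exposed yeast (cln2 rad14 genotype) measured and expressed as inhibition relative to vehicle.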

[10] = NCI Yeast Anticancer Drug Screen. Data for the bub3 strain (AID 167); settings: S. cerevisiae bub3 mutant strain, active compounds read high
Method in brief: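 Part of a panel of yeast mutants defective in DNA damage repair or cell cycle regulation. Each strain is grown with compound, and inhibition is calculated relative to solvent-treated cultures.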

[11] = NCI Yeast Anticancer Drug Screen. Data for the wt2 strain (AID 169);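 also: 0% = growth of vehicle-treated yeast cultures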; settings: S. cerevisiae wt2 strain growth inhibition, active compounds read high
Method in brief: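 Genetically defined yeast strains from a DNA-repair/cell-cycle panel were used. Compound-exposed yeast growth was measured, and the inhibition was calculated relative to vehicle treatment.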

[12] = NCI Yeast Anticancer Drug Screen. Data for the mlh1 strain (AID 171);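 also: 0% = growth of vehicle-treated control cultures of the same strain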; settings: S. cerevisiae mlh1 strain growth inhibition, active compounds read high
Method in brief: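 Here the genetically defined yeast mutant is grown with each compound, and the extent to which its growth falls below that of vehicle-exposed cells is reported.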

[13] = NCI Yeast Anticancer Drug Screen. Data for the sgs1 strain (AID 173);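 also: 0% = growth of vehicle-only control cultures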; settings: S. cerevisiae sgs1 mutant, active compounds read high
Method in brief: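 Relative growth inhibition, referenced to vehicle, was determined in a yeast strain with a defined alteration affecting DNA damage repair or cell cycle control after compound exposure.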

[14] = NCI Yeast Anticancer Drug Screen. Data for the mlh1 rad18 strain (AID 175); settings: S. cerevisiae mlh1 rad18 strain growth inhibition, active compounds read high
Method in brief: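 In this whole-cell yeast screen, a strain with altered DNA damage repair is challenged with compound, and its growth is measured against matched vehicle-treated controls.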

[15] = NCI Yeast Anticancer Drug Screen. Data for the rad18 strain (AID 177); settings: S. cerevisiae rad18 mutant growth inhibition, active compounds read high
Method in brief: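 Screen uses a yeast strain with a defined lesion in DNA damage repair; compound effect is read as loss of growth compared to untreated vehicle cultures.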

[16] = NCI Yeast Anticancer Drug Screen. Data for the mgt1 strain (AID 153); settings: S. cerevisiae mgt1 mutant growth inhibition, active compounds read high
Method in brief: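 After exposure of the mgt1 yeast mutant to compound, growth was measured and reported as inhibition compared with vehicle controls.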

[17] = at 5.0 µM (retest, dose inferred, filed as 0.5)
[18] = at 50.0 µM (retest, dose inferred, filed as 5.0)

Measured: growth inhibition

CCCCCCN(CCCCCC)CC(O)c1ccnc2ccc(OC)cc12 (stereo unspecified)
active: [7]; at 50.0 µM 74.5% | [12]; at 100.0 µM 74% | [13]; at 100.0 µM 79%
inactive: [1]; at 1.2 µM 0% | [1]; at 3.7 µM -2% | [1]; at 11.0 µM -5% | [1]; at 33.0 µM -7% | [1]; at 100.0 µM 66% | [2]; at 1.2 µM -1% | [2]; at 3.7 µM -3% | [2]; at 11.0 µM -5% | [2]; at 33.0 µM -7% | [2]; at 100.0 µM 15% | [3]; at 1.2 µM -4% | [3]; at 3.7 µM -2% | [3]; at 11.0 µM -2% | [3]; at 33.0 µM -5% | [3]; at 100.0 µM -8% | [4]; at 1.2 µM 1% | [4]; at 3.7 µM 1% | [4]; [17] -9% | [4]; at 11.0 µM -1% | [4]; at 33.0 µM -3% | [4]; [18] 27% | [4]; at 50.0 µM -10.1% | [4]; at 100.0 µM 69% | [5]; at 1.2 µM 2% | [5]; at 3.7 µM -1% | [5]; [17] -5% | [5]; at 11.0 µM 1% | [5]; at 33.0 µM 2% | [5]; [18] 18% | [5]; at 50.0 µM 1.15% | [5]; at 100.0 µM 67% | [6]; at 1.2 µM -2% | [6]; at 3.7 µM -3% | [6]; at 11.0 µM -4% | [6]; at 33.0 µM -5% | [6]; at 100.0 µM 63% | [7]; [17] -9% | [7]; [18] 49% | [8]; at 1.2 µM 6% | [8]; at 3.7 µM 1% | [8]; at 11.0 µM -1% | [8]; at 33.0 µM 1% | [8]; at 100.0 µM 36% | [9]; [17] -12% | [9]; [18] 26% | [9]; at 50.0 µM -8.6% | [10]; at 1.2 µM 5% | [10]; at 3.7 µM 5% | [10]; [17] -1% | [10]; at 11.0 µM 6% | [10]; at 33.0 µM 4% | [10]; [18] 40% | [10]; at 50.0 µM 26.6% | [10]; at 100.0 µM 61% | [11]; at 1.2 µM -1% | [11]; at 3.7 µM -4% | [11]; at 11.0 µM -5% | [11]; at 33.0 µM -5% | [11]; at 100.0 µM 68% | [12]; at 1.2 µM -1% | [12]; at 3.7 µM -3% | [12]; at 11.0 µM -3% | [12]; at 33.0 µM -4% | [13]; at 1.2 µM -3% | [13]; at 3.7 µM -2% | [13]; at 11.0 µM -3% | [13]; at 33.0 µM -3% | [14]; [17] -3% | [14]; [18] 14% | [14]; at 50.0 µM 38.1% | [15]; at 1.2 µM -5% | [15]; at 3.7 µM -7% | [15]; at 11.0 µM -7% | [15]; at 33.0 µM -13% | [15]; at 100.0 µM 35%

CC(=O)SC(C[N+](=O)[O-])c1ccccc1 (stereo unspecified)
inactive: [1]; at 1.2 µM 55% | [2]; at 1.2 µM 0% | [2]; at 3.7 µM 0% | [2]; at 11.0 µM 17% | [16]; at 1.2 µM 1% | [16]; at 3.7 µM 4% | [16]; at 11.0 µM 18% | [5]; at 1.2 µM 5% | [5]; at 3.7 µM 17% | [5]; [17] -15% | [5]; at 11.0 µM 52% | [7]; [17] -7% | [8]; at 1.2 µM 7% | [8]; at 3.7 µM 19% | [8]; at 11.0 µM 38% | [9]; [17] -20% | [9]; at 50.0 µM 31.1% | [10]; at 1.2 µM 23% | [10]; at 3.7 µM 30% | [10]; [17] 8% | [10]; at 11.0 µM 68% | [11]; at 1.2 µM -3% | [11]; at 3.7 µM -4% | [11]; at 11.0 µM 14% | [12]; at 1.2 µM 5% | [12]; at 3.7 µM 11% | [12]; at 11.0 µM 33% | [13]; at 1.2 µM 15% | [13]; at 3.7 µM 41% | [13]; at 11.0 µM 62% | [14]; [17] -37% | [15]; at 1.2 µM 19% | [15]; at 3.7 µM 33% | [15]; at 11.0 µM 55%
active: [1]; at 3.7 µM 76% | [1]; at 11.0 µM 88% | [1]; at 33.0 µM 99% | [1]; at 100.0 µM 99% | [2]; at 33.0 µM 95% | [2]; at 100.0 µM 100% | [3]; at 1.2 µM 89% | [3]; at 3.7 µM 92% | [3]; at 11.0 µM 95% | [3]; at 33.0 µM 99% | [3]; at 100.0 µM 99% | [16]; at 33.0 µM 81% | [16]; at 100.0 µM 100% | [4]; at 1.2 µM 81% | [4]; at 3.7 µM 92% | [4]; [17] 87% | [4]; at 11.0 µM 96% | [4]; at 33.0 µM 99% | [4]; [18] 98% | [4]; at 50.0 µM 99.2% | [4]; at 100.0 µM 99% | [5]; at 33.0 µM 94% | [5]; [18] 99% | [5]; at 50.0 µM 99.6% | [5]; at 100.0 µM 100% | [7]; [18] 98% | [7]; at 50.0 µM 95.8% | [8]; at 33.0 µM 78% | [8]; at 100.0 µM 99% | [9]; [18] 98% | [10]; at 33.0 µM 97% | [10]; [18] 98% | [10]; at 50.0 µM 95.2% | [10]; at 100.0 µM 99% | [11]; at 33.0 µM 99% | [11]; at 100.0 µM 99% | [12]; at 33.0 µM 96% | [12]; at 100.0 µM 99% | [13]; at 33.0 µM 100% | [13]; at 100.0 µM 99% | [14]; [18] 98% | [14]; at 50.0 µM 99.5% | [15]; at 33.0 µM 93% | [15]; at 100.0 µM 99%

O=C(O)c1cc2ccccc2c2c1C(=O)c1ccccc1-2
inactive: [1]; at 1.2 µM -3% | [1]; at 3.7 µM 21% | [2]; at 1.2 µM -4% | [2]; at 3.7 µM 16% | [2]; at 11.0 µM 47% | [3]; at 1.2 µM -23% | [3]; at 3.7 µM -36% | [3]; at 11.0 µM 10% | [3]; at 33.0 µM 47% | [3]; at 100.0 µM 67% | [16]; at 1.2 µM 11% | [16]; at 3.7 µM 20% | [16]; at 11.0 µM 43% | [4]; at 1.2 µM 4% | [4]; at 3.7 µM 19% | [4]; [17] 8% | [6]; at 1.2 µM 8% | [6]; at 3.7 µM 21%
active: [1]; at 11.0 µM 74% | [1]; at 33.0 µM 96% | [1]; at 100.0 µM 94% | [2]; at 33.0 µM 94% | [2]; at 100.0 µM 94% | [16]; at 33.0 µM 95% | [16]; at 100.0 µM 95% | [4]; at 11.0 µM 77% | [4]; at 33.0 µM 95% | [4]; [18] 94% | [4]; at 50.0 µM 88.2% | [4]; at 100.0 µM 93%
